This is a sample that favours compounds with a hit; in the whole collection about 4.8% have one here.
hcDAF12 agonist = activates DAF-12 receptor from parasite H. contortus | HEK293 hcDAF-12 lit1-tk-luc reporter, luminescence; 0% DMSO, 100% Δ7-dafachronic acid | activation, % at 6.8 µM | hit rate 1.4% among 370,000;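 active = activation above the mean of all tested compounds plus 3 SD, cut at about 5.5% in these data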;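 note: 100% = response to 3 µM Δ7-dafachronic acid high control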
Rev-erbA mod = Rev-erb alpha (human) modulation | P20393 | Rev-erbα–FITC-DNA binding, fluorescence polarization, 90 min | activity, % at 10 µM | hit rate 0.79% among 370,000 | AID 1259318;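 active = activity above about 14%, limit read from the data; passing the limit was not always enough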;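 note: 0% = DMSO wells with 35 nM protein and 100% = DMSO wells with 750 nM protein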
Target sequence (P20393 whole entry, looked up): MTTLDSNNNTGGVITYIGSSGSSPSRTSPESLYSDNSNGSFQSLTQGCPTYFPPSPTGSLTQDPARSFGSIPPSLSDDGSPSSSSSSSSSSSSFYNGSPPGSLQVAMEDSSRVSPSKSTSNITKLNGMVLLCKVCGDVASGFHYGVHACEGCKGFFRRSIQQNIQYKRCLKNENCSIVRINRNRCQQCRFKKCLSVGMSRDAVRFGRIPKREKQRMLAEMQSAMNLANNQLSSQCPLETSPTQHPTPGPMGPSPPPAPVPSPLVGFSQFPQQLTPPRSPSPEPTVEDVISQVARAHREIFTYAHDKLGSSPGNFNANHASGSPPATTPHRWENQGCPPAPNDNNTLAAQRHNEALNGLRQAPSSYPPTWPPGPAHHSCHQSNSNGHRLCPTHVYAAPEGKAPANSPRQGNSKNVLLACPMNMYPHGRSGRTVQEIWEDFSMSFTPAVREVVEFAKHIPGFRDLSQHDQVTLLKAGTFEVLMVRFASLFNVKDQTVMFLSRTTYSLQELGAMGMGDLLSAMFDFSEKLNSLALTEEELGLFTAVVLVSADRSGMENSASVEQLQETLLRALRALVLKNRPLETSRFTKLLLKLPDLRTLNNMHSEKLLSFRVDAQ
hgDAF-12 ag = agonists of H. glycines DAF-12 nuclear receptor. HEK293 GAL4-hgDAF12 UAS-luciferase reporter, agonist luminescence; normalized to butyrate control. activation, % at 6.8 µM. hit rate 1.8% among 370,000;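 active = activation above a cutoff set at the mean of all screened compounds plus 3 SD, cut at about 10% in these data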;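 note: 0% = DMSO wells and 100% = sodium butyrate wells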
ssDAF12 agonist = activators of S. stercoralis DAF-12 nuclear receptor. activation, % at 6.8 µM. AID 652126. HEK293 ssDAF-12/GRIP1 lit1-tk-luc reporter, luminescence; % of 3 µM dafachronic acid response. hit rate 1% among 370,000;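 active = activation above the mean over all tested compounds plus 3 SD, cut at about 0.9% in these data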;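 note: 0% = DMSO-only wells and 100% = 3 µM delta7-dafachronic acid wells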
DAX1 inh-1 = inhibitors of human orphan nuclear receptor DAX1 (NR0B1) | P51843 | HEK293 Gal4-DAX1 luciferase reporter, luminescence | inhibition, % at 6.75 µM | hit rate 0.99% among 340,000;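 active = inhibition above the mean over all tested compounds plus 3 SD, cut at about 4.2% in these data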;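 note: 0% = DAX1-transfected cells with DMSO and 100% = empty-vector control cells with DMSO; inhibition shows as a rise in luminescence from relieved DAX1 repression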
DAX1 inh-2 = inhibitors of DAX1 repression of SF-1 activated StAR promoter | HEK293T StAR-luciferase reporter, SF-1/DAX-1 repression relief | inhibition, % at 6.8 µM | hit rate 1.1% among 370,000 | AID 652010;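 active = inhibition above the mean over all tested compounds plus 3 SD, cut at about 3.6% in these data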;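 note: 0% = DAX-1 cells with DMSO and 100% = cells lacking DAX-1 with DMSO; higher inhibition means more luminescence from relief of DAX-1 repression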
DAX1 inh confirm = NR0B1 (human) inhibition, confirmation. shares compounds with DAX1 inh-2. HEK293T StAR-promoter luciferase reporter, SF-1/DAX-1 repression. inhibition, % at 6.8 µM. hit rate 87% among 2,400;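 active = inhibition above the average of every tested compound plus 3 SD, cut at about 3.8% in these data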;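 note: 0% = DAX-1 cells with DMSO and 100% = no DAX-1 control cells with DMSO; active compounds raise luminescence by relieving repression of the StAR reporter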
SF1 mutant ctr = nonselective inhibitor or artifact in SF-1 mutant DAX1 counter-screen; shares compounds with DAX1 inh-2; HEK293 StAR-luciferase, SF-1 AF2 mutant, luminescence; inhibition, % at 6.8 µM; hit rate 78% among 2,400; AID 652136;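 active = inhibition above the mean of all tested compounds plus 3 SD, cut at about 3% in these data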;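 note: 0% = DAX-1 transfected cells with DMSO and 100% = cells without DAX-1 with DMSO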
LXR ag = activates human LXR-beta, counter-screen for hcDAF-12 agonists; HEK293 Gal4-LXR tk-luc reporter, luminescence, 24 h; normalized: DMSO 0%, positive control 100%; activation, % at 6.8 µM; AID 743027; 3,400 tested, under 10 active; shares compounds with hcDAF12 agonist;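 active = mean percent activation of the reporter above a cutoff set as the average over tested compounds plus their standard deviation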
hcDAF12 ag = confirmation of H. contortus DAF-12 agonists | shares compounds with hcDAF12 agonist | HEK293 hcDAF-12 lit1-tk-luc reporter, luminescence; % of Δ7-dafachronic acid response | activation, % at 6.8 µM | hit rate 61% among 3,400 | AID 743032;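 active = mean activation across triplicate tests above the threshold derived from the earlier primary screen, cut at about 5.5% in these data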;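 note: 0% = DMSO only wells and 100% = 3 µM Δ7-dafachronic acid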
hgDAF12 conf = hgDAF-12 agonism, confirmation assay | shares compounds with hgDAF-12 ag | HEK293 GAL4-hgDAF12 luciferase reporter, agonist mode; percent of butyrate response | hit rate 80% among 3,300 | activation, % at 6.8 µM | AID 743050;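 active = mean activation over triplicate wells above the hit cutoff derived from the earlier primary screen, cut at about 11% in these data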;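 note: 0% = DMSO low control and 100% = 2 mM sodium butyrate high control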
LXR ag 2 = LXR-beta agonism as DAF-12 counter-screen; shares compounds with hgDAF-12 ag; HEK293 Gal4-LXR luciferase reporter, 24 h; activation, % at 6.8 µM; 3,300 tested, under 10 active;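 active = mean activation of the triplicate above a set limit carried over from the primary screen, none filed active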
Numbers without * were called inactive.

Screening CCN=C1NN=C(c2c[nH]c3ccccc23)CS1 returned hcDAF12 agonist 11*, Rev-erbA mod -2, hgDAF-12 ag 15*, ssDAF12 agonist 3.7*, DAX1 inh-1 1, DAX1 inh-2 4.9*, DAX1 inh confirm 12*, SF1 mutant ctr 5.8*, LXR ag 1, hcDAF12 ag 12*, hgDAF12 conf 20* and LXR ag 2 1.
`O=C(Cn1nnc(N2CCCCC2)n1)NN=Cc1ccccc1O` gave hcDAF12 agonist 1, Rev-erbA mod -3, hgDAF-12 ag -4, ssDAF12 agonist -2 and DAX1 inh-2 1.
Screening CC1CCN(c2ccc(C(=O)O)cc2NS(=O)(=O)c2ccccc2[N+](=O)[O-])CC1 returned hcDAF12 agonist -1, Rev-erbA mod -1, hgDAF-12 ag 3, ssDAF12 agonist -1 and DAX1 inh-2 0.
CC(=O)C1=C(C)N(Cc2ccc(Br)cc2)C(=S)NC1c1ccc(F)cc1 (stereo not given) was read as hcDAF12 agonist -1, Rev-erbA mod 5, hgDAF-12 ag 0, ssDAF12 agonist -1 and DAX1 inh-2 -1.
Nc1ncc(-c2ccc(F)cc2)nc1N1CCN(CCO)CC1 was read as hcDAF12 agonist -1, Rev-erbA mod -1, hgDAF-12 ag 0, ssDAF12 agonist -1 and DAX1 inh-2 1.
Screening CCCn1cnc2cc(NC(=O)c3ccco3)ccc21 returned hcDAF12 agonist 6.6*, Rev-erbA mod 2, hgDAF-12 ag 15*, ssDAF12 agonist 1.2*, DAX1 inh-1 0, DAX1 inh-2 5.5*, DAX1 inh confirm 3, SF1 mutant ctr 3.8*, LXR ag 0, hcDAF12 ag 3, hgDAF12 conf 10 and LXR ag 2 0.
`CC(C#N)(Cc1ccccc1)Nc1ccccc1` (stereo not given) gave hcDAF12 agonist 6.5*, Rev-erbA mod -9, hgDAF-12 ag 14*, ssDAF12 agonist 0, DAX1 inh-1 -1, DAX1 inh-2 5.0*, DAX1 inh confirm 0, SF1 mutant ctr 1, hgDAF12 conf -2 and LXR ag 2 0.
CSc1ccccc1NC(=O)c1cc(C)on1 was read as hcDAF12 agonist 0, Rev-erbA mod -5, hgDAF-12 ag 1, ssDAF12 agonist -1, DAX1 inh-1 -1 and DAX1 inh-2 0.
`Clc1ccc(-n2c(SCc3cccc4ccccc34)nnc2-c2ccccc2)cc1` gave hcDAF12 agonist -2, Rev-erbA mod 3, hgDAF-12 ag -1, ssDAF12 agonist -2 and DAX1 inh-2 -1.
Screening O=C(NCC1CCN(C(=O)C(=O)c2cc3ccccc3o2)CC1)c1ccc2c(c1)OCC2 returned hcDAF12 agonist 0, Rev-erbA mod -3, hgDAF-12 ag 0, ssDAF12 agonist -1 and DAX1 inh-2 1.

Screening results as filed in PubChem.
